Test results as given in the supplement of paper PMC6555819.

test system: THRa:RXRa (NR concentration 90 nM, RXRa partner concentration 90 nM); assay: PBM binding z-score (relative to random genomic background probes); higher = stronger binding; sequences stand for … in GC…GCGATTGACAGCGTAGAATGAAGG
In short: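 The probes on custom Agilent 4×180K protein-binding microarrays were double-stranded, with 34-nt variable regions bearing direct-repeat seeds, single-nucleotide variants, half-site ablations and random human genomic background sequences. Incubation lasted 1 h with ligand-free nuclear receptor dimers in PBS pH 7.4, 2% milk, 0.02% Triton X-100, 1 mM DTT, 0.2 mg/mL BSA and 0.4 mg/ml salmon testes DNA. Antibodies against each partner (one per run) detected bound dimers, and fluorescence scans were regression-normalized. Binding z-scores take the random background probes as reference.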

Q: For TCATATAGGTATAAGGTGAAAGTCGGTGTGGTAA, which PBM binding z-score is on record?
A: The PBM binding z-score was 2.68.

Q: With GCTATTAGTTGAAAGAGCAACCGAATGATTCTCG as the sequence, how does the PBM binding z-score read?
A: Its PBM binding z-score is -0.376.

Q: With ACTAGCAGGCCATGTTTGGGTCACTCAAACAAAG as the sequence, how does the PBM binding z-score read?
A: Its PBM binding z-score is 2.24.

Q: How did the PBM binding z-score turn out when ATCTCTAGGTAACAAGTTCACTGAAAGAGAGGAC was run?
A: Its PBM binding z-score is 2.12.

Q: For TCTGCTAGGGCAACGATGGTCAGCTAATCTGCTA, which PBM binding z-score is on record?
A: The PBM binding z-score was 0.381.

Q: GCTTGTAGATCAAGGTAAAGAAAGACTAAGCTAA was tested. Which PBM binding z-score did it give?
A: The PBM binding z-score was 0.48.

Q: Which PBM binding z-score does the source give for TCTGCTAAGTCAACGATGGTCAGCTAATCTGCTA here?
A: Its PBM binding z-score is -0.52.

Q: Which PBM binding z-score does the source give for CCTACTGGGCCACGAAAGGTCGTTGATTCAGTGA here?
A: The PBM binding z-score was 2.26.

Q: CAAACTAGGTCGAGAGGTCAAAGTCCGCTTCCCG was tested. Which PBM binding z-score did it give?
A: The PBM binding z-score was 3.62.

Q: ACAGACAGGTGATGAAGGTAAGTCAGGCTATCAT was tested. Which PBM binding z-score did it give?
A: Its PBM binding z-score is 0.617.

Q: Which PBM binding z-score does the source give for ATCGAACGGTCGAAGGTGAGTATACCCACCCGAA here?
A: The PBM binding z-score was -0.016.

Q: How did the PBM binding z-score turn out when AGAATGAGGTTAAGATCAGGGAAACAGAATACAT was run?
A: The PBM binding z-score was 2.67.

Q: Which PBM binding z-score does the source give for ATATGTAGGTTAACGGTCATTCAGGTTGGTTCGC here?
A: Its PBM binding z-score is 1.62.

Q: Which PBM binding z-score does the source give for TCTGCTAGGTCAGATGGTCAGCTAACGAGCTGCC here?
A: Its PBM binding z-score is 1.51.

Q: For TCTGCGAGGTCAGTTGGTCAGCTAACGAGCTGCC, which PBM binding z-score is on record?
A: Its PBM binding z-score is 3.22.

Q: With TCGAGTAGGGTAGTCGGGGCATTCAGCCAACATA as the sequence, how does the PBM binding z-score read?
A: Its PBM binding z-score is 0.368.

Q: AGAATGAGGTTACCAATGATCAGGGAAACGCTTG was tested. Which PBM binding z-score did it give?
A: Its PBM binding z-score is 2.61.

Q: How did the PBM binding z-score turn out when GCGACTGGGGCAAAGCGGGTTACCATAAGGTTGG was run?
A: Its PBM binding z-score is 2.47.

Q: How did the PBM binding z-score turn out when AGAATGAGGTTATTAAGATCATGGAATTGCGGTC was run?
A: The PBM binding z-score was 2.17.

Q: How did the PBM binding z-score turn out when GCGACTGGGGCATCAGCAGGTTACCCTAACTTAA was run?
A: Its PBM binding z-score is 1.29.

Q: For CCTACTGGGCCACGAAAGGTCATTGTTTCAGTGA, which PBM binding z-score is on record?
A: Its PBM binding z-score is 3.94.

Q: Which PBM binding z-score does the source give for CCCACTGGGCCATCAGGTCATTGATATCAACGTT here?
A: Its PBM binding z-score is 3.22.
